# From PubChem BioAssay AID2685 (National Center for Advancing Translational Sciences (NCATS), 2010)
# Among all 320,000 compounds or so, about 2,100 (0.66%) were called active. Another 53% or so got no clear call; they are omitted. Calls come from the whole dose curve; as a rule, active = well fitted inhibition curve with a large enough effect in the signal ratio, with a control signal flat (not every such curve was filed as active); inconclusive = small, poorly fitted or top-dose-only effect, or effect the other way, or a change in a side signal; inactive = flat fitted curve, though single readings scatter; the % refers to the signal ratio. The sample as a whole holds a higher share of actives than the screen did.
# Assay: qHTS Assay for Lipid Storage Modulators in Drosophila S3 Cells;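 for cell number change: cells counted by Cell Tracker Red CMTPX staining in the red channel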; for lipid storage change, negative = inhibition: % is set by controls: 0 for no effect and ±100 for the full control effect
# Details: BODIPY lipid droplet fluorescence, 18-24 h, cells fed with added oleic acid; cell number change: measured here: cell count max response; series mostly up to 46.1 µM; lipid storage change, negative = inhibition: at the top concentration
# Outline: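 Laser-scanning cytometry quantifies lipid droplet accumulation (500–530 nm total intensity; droplet/cell object ratio) in oleic acid-fed (400 uM added) Drosophila S3 cells treated with a concentration series. 20 uM Triacsin C defined 100% inhibition.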
# Potency is the fitted concentration of half-maximal effect.
SMILES,"lipid storage change, negative = inhibition",cell number change,outcome,Potency
Cc1[nH]c2ccccc2c1SCC(=O)N1CCC(C)CC1,-7.23% (inactive),-5.95%,–,–
Cc1ccc2c(CN3CCN(Cc4ccccc4)CC3)cc(=O)oc2c1,15.3% (inactive),22.5%,–,–
CN(C)c1cccc(C(=O)Nc2nc3ccccc3[nH]2)c1,–,-3.6%,–,14.6 µM (active)
O=C1NN(c2ccc(Cl)c(Cl)c2)C(=O)/C1=C/c1cccc(OC(=O)c2cccs2)c1,–,-11.7%,–,23.1 µM (active)
COc1ccc(Oc2coc3c(CN4CCOCC4)c(O)ccc3c2=O)cc1,–,10.6%,inactive,–
Cc1csc(N(C(=O)Cc2ccccc2F)c2ccccc2)n1,–,3.81%,inactive,–
Cc1ccc(C)c(NC(=O)C2CCCN2S(=O)(=O)c2ccc3c(c2)n(C)c(=O)c(=O)n3C)c1 (configuration not stated),1.75% (inactive),7.23%,–,–
Cc1ccc(S(=O)(=O)N2CCOCC2)cc1NC(=O)COc1ccc(C(=O)c2ccccc2)cc1,–,12.9%,–,7.31 µM (active)
CCOc1ccc(S(=O)(=O)NCc2csc(C)n2)cc1,–,–,inactive,–
O=c1c(Cl)c(NCc2ccc(F)cc2Cl)cnn1C12CC3CC(CC(C3)C1)C2,–,-5.4%,inactive,–
CNC(=O)NNC(=O)c1onc(-c2c(Cl)cccc2Cl)c1C(=O)OC,–,19.9%,inactive,–
COCCN1Cc2cccc(C(=O)NC(C)CCc3ccco3)c2C1=O (configuration not stated),–,4.03%,inactive,–
COc1ccc(C(C)=O)cc1COC(=O)CNC(=O)c1ccc(Cl)cc1,-8.38% (inactive),-0.097%,–,–
CC(NC(=O)c1ccncc1)C(c1cccs1)N1CCOCC1 (configuration not stated),12.9% (inactive),1.4%,–,–
CCOC(=O)c1ccc(NC(=O)c2nc[nH]c2C(=O)N[C@@H](CC(C)C)C(=O)OC(C)(C)C)cc1,-1.73% (inactive),-3.92%,–,–
CN(C)CC(=O)Nc1ccc2cn[nH]c2c1,0.452% (inactive),-1.8%,–,–
CCn1c(SCC(=O)Nc2nccs2)nnc1-c1ccc(C)cc1,-3.09% (inactive),-13.5%,–,–
O=C(CCC1COc2ccccc2O1)NCC1COc2ccccc2O1 (configuration not stated),10.9% (inactive),8.2%,–,–
O=[N+]([O-])c1cc(S(=O)(=O)N2CCCCCC2)ccc1Cl,-17.4% (inactive),-8.42%,–,–
COc1ccc(NC(=O)Cn2cnc3c(nnn3-c3ccc(C)cc3)c2=O)cc1,-12.6% [at 9.22 µM] (inactive),-12.8%,–,–
O=C1Nc2ccc(Br)cc2C1(O)Cc1ccncc1 (configuration not stated),14.5% (inactive),16.8%,–,–

SMILES,"lipid storage change, negative = inhibition",cell number change,outcome,Potency
CCOC(=O)CNc1c(-c2ccc(O)cc2)nc2ccccn12,21.7% (inactive),4.87%,–,–
COc1ccc(Cc2c(C)nc(N)nc2Cl)cc1,16.4% (inactive),9.54%,–,–
O=C(/C=C/c1cccc([N+](=O)[O-])c1)c1cccs1,–,-11.1%,–,23.1 µM (active)
CC(=O)c1ccc(OCc2cc(C(=O)N(C)Cc3cc(C)no3)no2)cc1,–,-2.95%,inactive,–
COc1ccc(NC(=O)C2CCCN2C(=O)NCc2ccccc2)cc1OC (configuration not stated),–,1.64%,inactive,–
O=C(c1cc(COc2ccccc2)on1)N1CCCC(OCc2cccnc2)C1 (configuration not stated),–,–,–,1.03 µM (active)
COc1cccc(N2C(N)=NC(N)=NC2(C)C)c1,-15.5% (inactive),-1.01%,–,–
COc1ccc(S(=O)(=O)N2CCC(C(=O)NCC3CCCO3)CC2)cc1 (configuration not stated),–,–,inactive,–
COc1ccccc1C(=O)N/N=C(\C)CC(=O)Nc1ccc2c(c1)OCCO2,–,22.4%,–,16.4 µM (active)
COC(=O)c1sccc1NC(=O)COc1ccc(F)cc1Cl,16.3% (inactive),0.149%,–,–
CCCNC(=S)Nc1ccc(Cl)cc1C,-8.54% (inactive),-19.9%,–,–
CCOC(=O)Cn1c(=N)n(Cc2ccccc2F)c2ccccc21,–,-1.47%,–,18.4 µM (active)
CC(=O)N1N=C(c2ccccc2OC(=O)/C=C/c2ccccc2)CC1c1ccccc1 (configuration not stated),-2.65% (inactive),–,–,–
Oc1ccccc1-c1nc(NCc2ccccc2)c2ccccc2n1,-0.207% (inactive),2.04%,–,–
CCOC(=O)c1sc2nc3n(c(=O)c2c1C)CCC3,18.2% (inactive),7.44%,–,–
Cc1ccc(C)c(OCCC(=O)OCC(=O)Nc2cccc(S(=O)(=O)N3CCCC3)c2)c1,-3.7% (inactive),13%,–,–
CCCCN1C[C@H](Cc2ccccc2)[C@@H](CC(=O)NCc2ccc(OC)cc2)C1=O,-12.4% (inactive),2.91%,–,–
COc1ccccc1CNC(=O)CCCc1nnc2n(C)c(=O)c3sccc3n12,–,11.8%,–,1.3 µM (active)
CSc1ccc(NC(=O)N2CCN(c3nc4ccccc4s3)CC2)cc1,–,–,inactive,–
CCc1c(C(=O)Nc2ccccc2)c(C)[nH]c(=S)c1C#N,-4.8% (inactive),16.5%,–,–
O=S(=O)(c1ccccc1)c1nnn2c1nc(NC1CCN(Cc3ccccc3)CC1)c1ccccc12,9.25% (inactive),0.895%,–,–

SMILES,"lipid storage change, negative = inhibition",cell number change,outcome,Potency
COc1cc(C(=O)NCC(=O)OCC(=O)Nc2ncc(Cl)cc2Cl)cc(OC)c1OC,19.4% (inactive),–,–,–
CCCc1nc(NCCO)c(C#N)c2c1CCCC2,7.13% (inactive),7.48%,–,–
Cc1ccc(NC(=O)Nc2nc3ccc(S(C)(=O)=O)cc3s2)cc1,–,0.9%,inactive,–
Cc1ccccc1OCCC(=O)OCC(=O)Nc1ccc(C(N)=O)cc1,3.07% (inactive),0.749%,–,–
CCOC(=O)c1cc(C)n(-n2cnnc2)c1C,–,1.94%,–,10.3 µM (active)
Nc1ccc(C(=O)OCCCc2nc3cc4ccccc4cc3[nH]2)cc1,–,-15.5%,–,25.9 µM (active)
O=C(CCl)N(C/C=C/c1ccccc1)c1ccc2c(c1)OCCO2,–,–,inactive,–
O=C(C1CCCN(Cc2ccc(Cl)cc2)C1)N1CCCCC1 (configuration not stated),–,22.8%,inactive,–
O=C(NC(Cc1ccccc1)C(=O)O)/C(=C/c1ccc(Cl)cc1)NC(=O)c1ccccc1 (configuration not stated),-3.15% (inactive),1.96%,–,–
Cc1cccc(NC(=O)c2ccc3c(=O)n(CC4CCCO4)c(=S)[nH]c3c2)c1 (configuration not stated),–,0.855%,–,2.91 µM (active)
CC(Oc1ccccc1)c1nnc(SCC(=O)NC2CC2)n1C (configuration not stated),-12.4% (inactive),17.8%,–,–
Cc1c(NC(=O)C(C)N2C(=O)C3CCCCC3C2=O)c(=O)n(-c2ccccc2)n1C (configuration not stated),-5.56% (inactive),9.88%,–,–
COC(=O)c1ccccc1NC(=O)CCNC(=O)Cn1cnc2ccccc2c1=O,-6.58% (inactive),-2.73%,–,–
Cc1ccc(S(=O)(=O)CCC(=O)Nc2nc(C(C)(C)C)cs2)cc1,–,-1.15%,–,23.1 µM (active)
Nc1c(C(=O)NCCc2ccccc2)nnn1Cc1ccc(Br)cc1F,6.34% (inactive),2.88%,–,–
Cc1ccc(NC(=O)c2ccco2)c(NC(=O)c2ccccc2)c1,–,11.5%,inactive,–
COc1ccccc1NS(=O)(=O)c1ccc(C(=O)NCC(c2ccccc2OC)N(C)C)cc1 (configuration not stated),-24.9% (inactive),13%,–,–
CCCN(C(=O)c1ccc([N+](=O)[O-])c(C)c1)c1c(N)n(Cc2ccccc2)c(=O)[nH]c1=O,-11% (inactive),-21.6%,–,–
CCOc1cccc(OCCn2cnc3ccccc3c2=O)c1,5.79% (inactive),10.8%,–,–
Cc1ccc(S(=O)(=O)N(C)c2ccc(C(=O)N3CCC(C(N)=O)CC3)cc2)cc1,–,-5.24%,–,23.1 µM (active)
